Only some compounds are listed: those with a hit (about 3.6% of all), similar ones and a draw of the others.
HTT promoter inh: inhibits huntingtin promoter activity. HEK293 HTT promoter firefly luciferase reporter, 24 h. Potency, µM (top dose mostly 57.5 µM), usual class: inhibitors. hit rate 0.93% among 48,000; further: nearly all actives have a fitted effect of over 50% in size
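Luminescence was read after Dual-Glo reagent and a 10 min room-temperature incubation. Values were normalized to vehicle (0% activity) and zero RLU (-100% activity). Reporter HEK293 cells had been exposed to compounds (up to 57.5 uM final) for 24 h.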
HTT-AS act: activates huntingtin-antisense promoter activity; Potency, µM (top dose mostly 57.5 µM), actives largely listed as activators; hit rate 0.24% among 48,000; HEK293 HTT-AS promoter firefly luciferase reporter, 24 h; response scale: percent change from vehicle, -100% = no light; further: nearly all actives have a fitted effect of over 55% in size
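HEK293 cells carrying firefly luciferase reporters were seeded at 2,500 per well in Opti-MEM and cultured for 24 h. They were then treated with compounds at up to 57.5 uM final for 24 h at 37 degrees C before Dual-Glo luminescence readout.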
mTORC1 inh: reduces mTORC1 signaling in Tsc2 and p53 null MEF cells | Tsc2-/- p53-/- MEF, phospho-rpS6 immunofluorescence/PI, 24 h | hit rate 0.78% among 44,000 | AID 493208 | Potency, µM (doses to about 38.3 µM), usual class: inhibitors; further: nearly all actives have a fitted effect of over 50% in size
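Immunofluorescence of rpS6 phosphorylation in Tsc2-/-, p53-/- MEFs after 24 h compound exposure, normalized to propidium iodide signal. Activity is expressed as % positive cells, thresholded with 7.5 nM rapamycin.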
PMP22 txn: PMP22 gene transcription modulation | S16 Pmp22-F2sN Schwann cells, FLuc/NLuc coincidence luminescence, 24 h | Potency, µM (titrated, usually from 57.5 µM), actives largely listed as inhibitors | hit rate 2% among 43,000; active means clear falling dose curves in both reporters; inconclusive means both reporters move, but less clearly or upward; inactive means either reporter flat; the % is the NLuc reporter signal
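S16 Schwann cells carrying FLuc/NLuc coincidence reporter in the Pmp22 3' UTR treated with compound 24 h at 37C; FLuc then NLuc luminescence read sequentially by dual-luciferase reagents.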
OvCa metastasis: blocks SKOV3ip1 adhesion and invasion in omental model; SKOV3ip1-GFP adhesion/invasion on 3D omental model, fluorescence; Potency, µM (series often up to 45.8 µM), actives largely listed as inhibitors; hit rate 0.1% among 46,000; AID 1963576; further: nearly all actives have a fitted effect of over 65% in size
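Primary human omental fibroblast/mesothelial 3D culture pre-formed 48 h. SKOV3ip1-GFP cells added with compounds (0.36-46 umol/L), incubated 2 h RT/16 h 37 C, fixed; GFP cells quantified at 488/509 nm.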
S16 viability: cytotoxicity in S16 Pmp22-F2sN Schwann cells. S16 Pmp22-F2sN Schwann cells viability, CellTiter-Glo, 24 h. Potency, µM (doses to about 57.5 µM), actives largely listed as cytotoxic. hit rate 0.48% among 43,000; further: nearly all actives have a fitted effect of over 65% in size
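Used to flag compounds lowering reporter output through toxicity, this quantitative HTS measures ATP-based CellTiter-Glo luminescence in S16 Pmp22-F2sN Schwann cells after 24 h compound exposure at 37C.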
NLuc saturating: NanoLuc enzyme inhibition artifact for PMP22 screen; Potency, µM (series often up to 57.5 µM), most hits filed as inhibitors; hit rate 4% among 690; Secreted NLuc enzyme (filtered S16 cell medium), Nano-Glo luminescence; shares compounds with PMP22 txn
NLuc Km ctr: inhibits NanoLuc under Km conditions, PMP22 counter-screen. hit rate 5% among 690. Potency, µM (highest dose often 57.5 µM), actives largely listed as inhibitors. secreted NLuc enzyme, coelenterazine luminescence, Km conditions. shares compounds with PMP22 txn
FLuc counter: inhibits firefly luciferase, PMP22 counter-screen | shares compounds with PMP22 txn | purified P. pyralis FLuc, luminescence, 10 min | Potency, µM (highest dose often 57.5 µM), hits mostly inhibitors | 690 tested, under 10 active | AID 1508640
S16 F2sN tox cnf: S16 Schwann cell cytotoxicity, confirmatory. shares compounds with PMP22 txn. S16 Schwann cells viability, CellTiter-Glo ATP luminescence, 24 h. Potency, µM (titrated, usually from 57.5 µM), actives largely listed as cytotoxic. hit rate 7% among 690. AID 1508641
PMP22 txn conf: confirmation of modulators of PMP22 gene transcription in S16 cells. shares compounds with PMP22 txn. S16 Schwann cells Pmp22-F2sN, dual luciferase, 24 h. Potency, µM (highest dose often 57.5 µM), actives largely listed as inhibitors. hit rate 22% among 690. AID 1508646; active means clear falling dose curves in both reporters; inconclusive means both reporters move, but less clearly or upward; inactive means either reporter flat; the % is the FLuc reporter signal
PMP22 HiBiT cnf: rat PMP22 protein level modulation, confirmatory; S16 Schwann cells Pmp22-HiBiT, luminescence, 48 h; shares compounds with PMP22 txn; Potency, µM (doses to about 27.9 µM), most hits filed as inhibitors; 95 tested, under 10 active
Target sequence (P25094 whole entry, looked up): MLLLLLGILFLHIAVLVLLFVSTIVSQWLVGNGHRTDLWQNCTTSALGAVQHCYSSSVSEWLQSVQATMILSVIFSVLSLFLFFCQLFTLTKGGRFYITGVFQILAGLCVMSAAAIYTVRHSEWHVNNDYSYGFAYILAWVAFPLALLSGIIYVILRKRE
A number is an active result; . = inactive; ? = inconclusive; / = no result given; [ ] = another dose, or the depositor's remark. Unless noted, the call rests on the fitted dose curve; in most records, active means well fitted curve in the direction sought with a large enough effect; inconclusive means small, poorly fitted or top-dose-only effect, or another doubt; inactive means no such curve, though single readings can be large; an effect the other way counts as inactive or inconclusive.

SMILES	HTT promoter inh	HTT-AS act	mTORC1 inh	PMP22 txn	OvCa metastasis	S16 viability	NLuc saturating	NLuc Km ctr	FLuc counter	S16 F2sN tox cnf	PMP22 txn conf	others
CCOc1ccc(CCNc2nc3ccccc3n3c(C)nnc23)cc1OCC	.	.	.	?	.	.	?	?	.	.	?
COc1ccc(NC(=O)c2c(NCc3ccc(C)o3)sc3c2CCCCC3)c(OC)c1	.	.	?	14µM	.	.	?	?	.	.	?
Cc1cc(Nc2sc(C(=O)c3ccc(F)cc3)c(N)c2C(=O)Nc2ccc(F)cc2)ccc1Cl	?	.	.	6.3µM	?	?	.	?	.	?	6.1µM
COc1cccc2cc(C(=O)NCCc3c(C)[nH]c4ccc(F)cc34)c(=O)oc12	.	.	.	.	.	.	/	/	/	/	/
COc1nnc(-c2ccc(N3CCCCC3)c(NC(=O)c3ccc(C)cc3)c2)c2ccccc12	.	.	.	.	.	.	/	/	/	/	/
CCCOc1ccc(C(=O)Nc2ccc(NC(=O)c3ccc(Br)cc3)cc2)cc1	.	.	.	.	.	.	/	/	/	/	/
COc1cc(C=CC(=O)CC(=O)C=Cc2ccc(O)c(OC)c2)ccc1O	?	.	/	/	?	/	/	/	/	/	/
COC(=O)COc1ccc(-c2nnc(Nc3ccc(O)cc3)c3ccccc23)cc1	.	.	?	11µM	2.5µM	?	12µM	11µM	.	.	?
CCOC(=O)c1cc2c(=O)n3ccccc3nc2n(C(C)C)c1=NC(=O)c1c(-c2c(F)cccc2Cl)noc1C	.	.	.	11µM	.	?	?	.	.	.	?
CCCN(CCC)CCNC(=O)c1cc(-c2ccc(Br)s2)nc2ccccc12	.	.	?	?	?	?	/	/	/	/	/
CCC(Sc1nc2ccccc2c2nc(-c3ccccc3)nn12)C(=O)Nc1cccc(OC)c1 (centres undefined)	.	.	.	13µM	.	?	.	.	.	.	15µM	PMP22 HiBiT cnf=?
O=C(Cc1ccc(-c2ccccc2)cc1)NCCS(=O)(=O)N1CCN(c2ccccc2)CC1	?	.	.	?	.	.	/	/	/	/	/
COc1cccc(Nc2c(C(N)=O)cnc3c(C)cc(S(=O)(=O)c4cccc(C(=O)N(C)C)c4)cc23)c1	.	.	/	/	.	/	/	/	/	/	/
O=c1cc(-c2ccc(O)cc2)oc2cc(O)cc(O)c12	.	.	/	/	.	/	/	/	/	/	/
CCC(=O)N1CCc2cc(Br)cc(S(=O)(=O)N3CCCC(C(=O)NCc4ccc(OC)cc4)C3)c21 (centres undefined)	.	.	.	?	.	.	/	/	/	/	/
Cc1ccc(NC(=O)c2ccc3c(=O)n4nc(Nc5ccccc5C)sc4nc3c2)cc1C	.	.	.	9.5µM	.	.	.	?	.	27µM	13µM
CCCCn1c(=O)c2oc3ccccc3c2n(CC(=O)Nc2ccc(CC)cc2)c1=O	.	.	.	14µM	.	.	.	.	.	.	?
CO[C@H]1C[C@@H]2CC[C@@H](C)[C@@](O)(O2)C(=O)C(=O)N2CCCC[C@@H]2C(=O)O[C@H]([C@H](C)C[C@@H]2CC[C@H](OC(=O)C(C)(CO)CO)[C@H](OC)C2)CC(=O)[C@H](C)C=C(C)[C@@H](O)[C@@H](OC)C(=O)[C@H](C)C[C@H](C)C=CC=CC=C1C	.	.	/	/	.	/	/	/	/	/	/
Cc1cccc(-c2c3c(=O)n(C)c(=O)n(C)c3c3c(C)nc4ccccc4n23)c1	.[11.5 µM]	.[11.5 µM]	.	13µM	.	.	.	.	.	.	.
Cc1ncc(CO)c2c1Oc1nc(-c3ccccc3)nc(SCC(=O)N3CCCCC3)c1C2	.	.	.	12µM	.	.	.	.	.	?	?
CCC(C)NC(=O)C1CCN(C(=O)c2cc3sccc3n2Cc2ccc(Cl)cc2)CC1 (centres undefined)	8.9µM	.	.	8.9µM	.	?	?	?	.	?	14µM	PMP22 HiBiT cnf=1.6µM
Cc1ccc([C@@H]2O[C@H](CO)[C@@H](O)[C@H](O)[C@@H]2O)cc1Cc1ccc(-c2ccc(F)cc2)s1	.	.	/	/	.	/	/	/	/	/	/

Assay outcomes deposited in PubChem BioAssay by National Center for Advancing Translational Sciences (NCATS).
